# Source: PubChem BioAssay
# Rows were chosen to be rich in hits. Some 4% of all compounds tested hit in one or more screens of this group.
# HIF-2a block – HIF-2a reporter inhibitors, primary screen, luminescence, 786-0 RCC cells; 786-0 RCC cells HIF-2a reporter, luciferase luminescence, overnight; inhibition, % at 18.8 µM; 360,000 tested, 0.72% active; AID 624352, 2012;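 active = inhibition of the luminescence signal of 40% or more relative to plate controls, in a single-dose primary screen at 18.75 µM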
# CF NFkB inh – inhibitors of PAF-induced NF-kB signaling, primary screen, cell-based, GFP fluorescence, uHTS. KKLEB NF-kB-GFP reporter, GFP fluorescence overnight. 360,000 tested, 0.86% active. AID 588850, 2011. inhibition, % at 5 µM;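 active = at least 50% inhibition at 5 µM, scaled per plate between neutral and stimulator controls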;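 note: PAF is a Pseudomonas aeruginosa culture filtrate used as stimulus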
# TROY signal inh – inhibitors of TROY-driven NF-kB signaling, primary screen, Q293 LMP1-TROYcd cells, NF-kB luciferase, uHTS | Q293 LMP1-TROYcd NF-kB luciferase reporter, 4 h | inhibition, % at 10 µM | 360,000 tested, 0.98% active | AID 1347056, 2019;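 active = compounds whose plate-normalised and pattern-corrected inhibition of the luciferase reporter signal at the single screening dose is 50% or more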
# Peg3 prom inh – Peg3 promoter-driven luciferase inhibitors, primary screen, cell-based, HeLa, luciferase luminescence | inhibition, % at 20 µM | AID 588405, 2011 | HeLa PEG-Prom luciferase reporter, overnight | 360,000 tested, 1.7% active;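 active = inhibition of at least 50% at 20 µM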
# TWEAK Fn14 block – inhibitors of TWEAK-Fn14 signaling, primary screen, luciferase reporter cells, uHTS | TWEAK-stimulated Fn14 reporter cells, luciferase luminescence, 8 h | 360,000 tested, 2% active | AID 1159606, 2016 | inhibition, % at 10 µM; in the data active = inhibition above about 50%
# KKLEB cytotox – cytotoxicity in KKLEB CF airway cells, primary screen, cytotoxicity control for CF NF-kB inhibitor project, cell-based, uHTS, fluorescence assay plates. activity change (cytotoxicity), % at 5 µM. AID 602141, 2011. 360,000 tested, 0.36% active. KKLEB CF airway cells viability, ATPlite luminescence, overnight; active compounds read low; cells stimulated with P. aeruginosa culture filtrate;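 active = corrected activity change at or below -50% at 5 µM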
# A number is an active result; 0 = inactive; - = not tested or not shown; ! = a repeat was not active.
SMILES,HIF-2a block,CF NFkB inh,TROY signal inh,Peg3 prom inh,TWEAK Fn14 block,KKLEB cytotox
O=S(=O)(Nc1nc(-c2sccc2Cl)cs1)c1cc(Cl)ccc1Cl,0,0,58,0,0,0
O=C(Nc1ccc2c(c1)OCCO2)c1[nH]c(C(F)(F)F)nc1-c1ccccc1,0,0,81,0,90,0
O=C(Nc1ccc(N2CCN(C(=O)c3ccccc3)CC2)cc1)c1ccc(Br)o1,0,0,0,0,0,0
COc1ccc2[nH]c(=O)c(CN(Cc3cccs3)S(=O)(=O)c3cccc4nsnc34)cc2c1,0,98,0,66,0,-53
CN(CCCS(=O)(=O)[O-])c1ccc(/C=C/c2ccc3ccccc3[n+]2C)cc1,0,0,0,0,0,0
CC1Cc2ccccc2N1C(=O)COC(=O)c1ccccc1NCCO (centres undefined),0,0,0,0,57,0
Cc1ccc(NC(=O)C(=O)c2ccc(C)cc2)cc1,0,0,0,0,0,0
O=C(COC(=O)/C=C/c1ccc(Cl)cc1Cl)NCC1CCCO1 (centres undefined),0,0,0,0,0,0
CCN1C(=O)[C@@H]2[C@@H](c3ccc(SC4CCCCC4)cc3)N3CCCC[C@@]3(C(=O)OC)[C@@H]2C1=O,0,0,63,0,61,0
COc1ccc(NC(=O)c2ccc(-c3csc(C)n3)cc2)cc1,0,0,0,0,0,0
COc1ccc2cc3c(N)nn(C(=O)Cc4ccc(Cl)cc4)c3nc2c1,0,0,0,0,0,0
COc1cccc(NC(=O)CSc2nc(O)c(C)c(=O)n2-c2ccc(C)cc2)c1,0,0,0,0,0,0
COc1ccc(NC(=O)c2cccc3c2C(=O)c2ccc(-c4ccc(F)cc4OCc4ccccc4)cc2S3(=O)=O)cc1,0,0,0,0,0,-57.1
COc1cc(/C=N/NC(=O)c2ccc(COc3cc(C)ccc3C(C)C)cc2)cc(OC)c1O,69,0,0,0,0,0
Cc1cc(-c2ccccc2)c2ccc(NC(=O)C(C)(C)C)nc2n1,0,0,0,0,0,0
CCN1Cc2cc(OC)ccc2-c2ccccc2S1(=O)=O,0,0,0,0,0,0
CC(C)Cc1cc(C(=O)Nc2cccc(O)c2)no1,0,0,0,0,65,0
O=C1CC(c2ccc(F)cc2)Cc2nc(N3CCN(c4ccccc4)CC3)ncc21 (centres undefined),0,0,0,0,0,0
O=C(NCCCN1CCOCC1)C(=O)N/N=C/c1c(Cl)cccc1Cl,0,0,0,0,0,0
COc1ccccc1C(=O)NCCC(=O)NCc1ccccn1,0,0,0,0,0,0
Cc1nc(NCCCN2CCOCC2)c2cnn(-c3ccccc3)c2n1,0,0,0,0,0,0
Cc1ccc(-c2oc3ncnc(N)c3c2-c2ccc(C)cc2)cc1,0,0,0,0,0,0
Cc1c(C(=O)NCc2ccccc2C(F)(F)F)sc(=O)n1Cc1ccc(F)cc1,0,0,0,0,0,0
CCCCCCCCC(c1nc2ccccc2[nH]1)N1CCN=C1c1cc2ccccc2[nH]1 (centres undefined),0,0,0,100,0,0
C=CCNC(=O)c1ccc(CSc2nc3ccccc3s2)cc1,0,0,0,0,0,0
SMILES,HIF-2a block,CF NFkB inh,TROY signal inh,Peg3 prom inh,TWEAK Fn14 block,KKLEB cytotox
Cc1ccnc(NC(=O)c2sc3ccccc3c2Cl)c1,0,0,53.9,0,74.8,-75.2
Cc1ccc(N(CC(=O)N(C)Cc2ccccc2)S(C)(=O)=O)cc1C,0,0,0,0,0,0
O=C(/C=C/c1ccco1)Nc1ccc(Oc2ccc(Cl)cc2)cc1,0,0,0,0,51,0
Cn1nc(C(F)(F)F)c(-c2ccc(Br)cc2)c1NC(=O)Nc1ccc(F)cc1F,0,0,0,51,0,0
C[C@@H]1CN([C@@H](C)CO)C(=O)Cc2cc(NC(=O)C3CCCCC3)ccc2O[C@H]1CN(C)S(=O)(=O)c1ccccc1,0,0,0,0,0,0
C=C(c1ccc(O)cc1)c1ccc(O)cc1,0,0,51.5,0,0,0
O=C(COC(=O)c1cc(=O)c2ccccc2o1)Nc1ccccc1F,0,0,0,0,0,0
O=C1c2c(O)ccc(O)c2C(=O)c2c(NCCNCCO)ccc(NCCNCCO)c21,63,82!,78!,100,93!,0
COc1ccc2c(c1)CC=C1C2CCC2(C)C(=O)C(=NO)CC12 (centres undefined),0,54,0,0,0,0
COc1cc(/C=N\NC(=O)c2ccc(-c3ccccc3)cc2)cc(OC)c1O,0,0,0,0,0,0
O=C(CSC1CC(=O)N(CC(c2ccccc2)c2ccccc2)C1=O)Nc1ccc(Cl)cc1 (centres undefined),0,0,51.2,0,0,0
O=C(CCl)N1CCN2C(=O)c3ccccc3C12c1ccc(Cl)cc1 (centres undefined),0,0,0,87.5,0,0
O=S1(=O)N[C@@H](Cc2ccccc2)COc2cccc(N3CCN(Cc4ccccc4F)CC3)c21,0,-,0,-,0,-
CC1CCN(C(=O)c2ccc(S(=O)(=O)Cc3cccc(F)c3)c([N+](=O)[O-])c2)CC1,0,0,0,0,65.7,0
Cc1cccc(C)c1NC(=O)C1(C)CN(S(C)(=O)=O)CC(=O)N1Cc1ccco1 (centres undefined),0,-,-,-,-,-
C(=N\NC1=Nc2cccc3cccc1c23)/c1ccccn1,0,51.3,0,0,62.8,0
COc1cc2c(cc1[N+](=O)[O-])-c1ccc([N+](=O)[O-])cc1C2=NNC(N)=S,0,0,0,0,0,0
Cc1c(C(=O)NCc2ccc3c(c2)OCO3)oc2ccc(S(=O)(=O)N3CCCCC3)cc12,0,0,0,0,59.1,0
CC(=O)Nc1ccc(NC2=C/C(=N/S(=O)(=O)c3cccs3)c3ccccc3C2=O)cc1,0,81,67,0,99,0
CC(Nc1cccc2ccccc12)C(=O)N/N=C/c1ccccn1 (centres undefined),0,0,0,0,55,0
C#CCOCCOCCOCCNc1nc(N2CCN(C(=O)CCCCCCCCCCNC(=O)Cn3cc(C[C@@H](C)O)nn3)CC2)nc(N2CCN(C(=O)CCCCCCCCCCNC(=O)[C@H](CCCCN)n3cc(C[C@@H](C)CC)nn3)CC2)n1,0,0,0,99.2,0,0
Clc1ccc(-n2nnnc2Sc2ncnc3sccc23)cc1,93,83,70,108,75,0
CCCCCn1c(N2CCC(Cc3ccccc3)CC2)nc2c1c(=O)[nH]c(=O)n2C,0,0,0,64.2,0,0
